# Compound activity from PubChem BioAssay.
# Hits are enriched below; roughly 19% of the tested compounds scored in any of these assays.
# TDP1 cell noCPT = qHTS for Inhibitors of human tyrosyl-DNA phosphodiesterase 1 (TDP1): qHTS in cells in absence of CPT | Potency, µM (doses to about 46.2 µM), inactives show top-dose activity change, negative = growth inhibition, actives largely listed as inhibitors | DT40 Tdp1-/- hTDP1 cells, no CPT, ATP luminescence, 48 h | 420,000 tested, 15% active; note: potency is the fitted concentration of half-maximal effect; nearly all actives have a fitted effect of over 55% in size
#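 Chicken DT40 Tdp1-/- cells complemented with human TDP1, screened without camptothecin (DMSO vehicle only), 400 cells/well. Compounds pin-transferred, cells incubated at 37 °C for at least 48 hr. Growth read as ATP-dependent luminescence (CellTiter-Glo, 30 min at RT).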
# HT1080-NT tox = kills 2HG-producing HT-1080-NT fibrosarcoma cells. HT-1080-NT fibrosarcoma viability, CellTiter-Glo ATP luminescence, 48 h. Potency, µM (doses to about 46.1 µM), for the others: at the highest dose activity, negative = less viability, actives largely listed as cytotoxic. 360,000 tested, 1.6% active. AID 686970;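 note: NT is the 2HG producing partner of a matched IDH1 knockdown line; potency is the fitted concentration of half-maximal effect; 0% = DMSO-treated cells and -100% = media-only wells without cells; nearly all actives have a fitted effect of over 55% in size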
#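 HT-1080-NT; 750 cells/well; 5% FBS RPMI; 48 h compound, 37 degrees C; CellTiter-Glo luminescence; curve fitting and curve-class assignment.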
# TDP1 cell CPT = DT40-hTDP1 cell growth loss with CPT | 420,000 tested, 12% active | AID 686979 | Potency, µM (series often up to 46.2 µM), for inactives: at the highest dose activity change, negative = growth inhibition, hits mostly inhibitors | chicken DT40 Tdp1-/-;hTDP1 cells + 20 nM CPT, ATP luminescence, 48 h; note: potency is the fitted concentration of half-maximal effect; nearly all actives have a fitted effect of over 55% in size
#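 Chicken DT40 Tdp1-/- cells complemented with human TDP1, 400 cells/well, exposed to compounds plus 20 nM camptothecin for at least 48 h at 37 C; viability read as ATP content by CellTiter-Glo luminescence.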
# IL-1B inflam inh = blocks inflammasome-driven IL-1 beta release. THP-1 LPS/ATP IL-1B secretion, AlphaLISA, 16 h; hits give low values. activity change, % at 57.5 µM. 360,000 tested, 4.7% active; in the data active = activity change below about -50%; inconclusive = mostly about -30% to -49%
#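 THP-1 cells pretreated 1 hr with compounds (up to 57.5 uM final), then stimulated with LPS (250 ng/mL final) plus ATP (1.25 mM final); secreted IL-1B measured by AlphaLISA after 16 hr, decreased signal indicating inhibition.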
# HT1080 IDH1KD tx = toxicity to HT-1080 IDH1 knockdown cells (counter line); HT-1080 IDH1 knockdown viability, ATP luminescence, 48 h; Potency, µM (doses to about 46.1 µM), without a hit: at the top dose activity, negative = toxicity, most hits filed as cytotoxic; 360,000 tested, 2% active; AID 686971;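 note: potency is the fitted concentration of half-maximal effect; 0% = DMSO wells and -100% = cell-free medium wells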
#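 CellTiter-Glo luminescence after 48 h compound exposure at 37 degrees C of IDH1-knockdown HT-1080 cells in 5% FBS RPMI. %Activity scaled between DMSO wells and cell-free media wells, with curves fitted and assigned curve classes.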
# The depositor's hits bear a star; ? = inconclusive; . = not tested or not shown; ! = not active in a repeat; [ ] = remark or other dose. Unless noted, calls come from the whole dose curve; as a rule, active = well fitted curve in the direction sought with a large enough effect; inconclusive = small, poorly fitted or top-dose-only effect, or another doubt; inactive = no such curve, though single readings can be large; an effect the other way counts as inactive or inconclusive. Unless noted, % is set by controls: 0 for no effect and ±100 for the full control effect.
SMILES,TDP1 cell noCPT,HT1080-NT tox,TDP1 cell CPT,IL-1B inflam inh,HT1080 IDH1KD tx
COc1ccc(N=Cc2sc(O)c3ccccc23)cc1,?,-11%,?,-83*,-5%
CCCCc1nn2c(=O)cc(COC(=O)c3ccc(NC(=O)c4cccc(OC)c4)cc3)nc2s1,-7%,.,5%,.,.
CC(C)(C)c1nnc(NC(=O)CCS(=O)(=O)c2ccccc2)s1,23µM*,-17%,7.3µM*,-103*,?
CCOc1ccc(NC(=O)c2ccccc2NC(=O)CNC2CCCC(C)C2C)cc1 (stereo unspecified),7.3µM*,-7%,15µM*,19,0%
Cc1cnc(CNc2ccnc(-c3cccc(C#N)c3)n2)cn1,7%,.,8%,.,.
CCOC(=O)c1c(C)nsc1NC(=O)C1(C)CCN1C(=O)CC (stereo unspecified),-22%,5%,-18%,-1,2%
COc1ccc(CCNC(=O)C(=O)NCC2CCCN2S(=O)(=O)c2ccccc2)cc1 (stereo unspecified),18µM*,?,21µM*,-30,-5%
Cc1cc(C)cc(C(O)c2ncc(-c3ccc(C(F)(F)F)cc3)[nH]2)c1 (stereo unspecified),16µM*,?,?,107,?
CCn1cc(S(=O)(=O)NCCc2ccccc2OC)cn1,17%,-1%,-2%,-2,-3%
CN(c1ccccc1)S(=O)(=O)c1cccc(C(=O)NCc2ccccc2CN2CCCC2)c1,?,?,?,-7,?
CC(C)c1nc2n(n1)C1(CCCCC1)[C@@H]1CCCC[C@@H]1N2,23µM*,.,?,.,.
Cc1cccc(S(=O)(=O)NC(=O)C2(C)CCN2C(=O)c2c(C)noc2C)c1 (stereo unspecified),-4%,1%,18%,1,11%
Cc1cc(C(=O)CSc2nncs2)c(C)n1Cc1ccco1,12µM*,-2%,-17%,11,-1%
CCc1cc2c(=O)c(-c3nc4ccccc4n3C)c(C)oc2c(CN2CCOCC2)c1O,9.2µM*,-15%,8.2µM*,-16,-27%
Cc1sc2ncnc(Oc3ccc(-n4ccnc4)cc3)c2c1C,?,?,?,?,-23%
COc1ccccc1NC(=O)c1ccc(S(=O)(=O)N2CCCC(C)C2)cc1 (stereo unspecified),-30%,0%,6%,-8,-4%
COC(=O)c1ccc2nc(-c3ccc(C)cc3)c(Cc3ccccc3OC)n2c1,?,-1%,?,48,16%
Cc1ccc(S(=O)(=O)CCC(=O)Nc2ccc3c(c2)OCO3)cc1,-30%,7%,-15%,21,4%
CCc1ccc(OCCCCN(C)Cc2ccccc2)cc1,29µM*,-11%,?,?,-19%
O=C(Cn1cnc([N+](=O)[O-])c1)NCCc1ccccc1,-27%,-23%,?,-10,-5%
COc1ccc(C2=NOC(Cn3nc(C(=O)NCc4ccco4)cc3-c3ccccc3)C2)cc1 (stereo unspecified),16µM*,-3%,?,-27,-2%
Cc1cc(C)nc(NN2C(=O)/C(=C/c3ccccc3)SC2=S)n1,?,7%,-26%,3,1%
COc1ccccc1N(C)S(=O)(=O)c1ccc(C(=O)N(C)Cc2cccc(OC)c2OC)cc1,21µM*,-2%,?,-6,-1%
O=C(Cc1ccc([N+](=O)[O-])cc1)Nc1cc(C(F)(F)F)cc(C(F)(F)F)c1,6.5µM*,-27%,4.1µM*,.,?
COc1cnc(-c2ccccn2)nc1Sc1ccc(C)cc1,3.3µM*,?,5.2µM*,27,?
SMILES,TDP1 cell noCPT,HT1080-NT tox,TDP1 cell CPT,IL-1B inflam inh,HT1080 IDH1KD tx
O=C(NCC(=O)N1CCOCC1)c1ccc(Cl)c(Cl)c1,-22%,10%,2%,8,9%
O=C1C(=O)N(CNc2ccccn2)c2ccccc21,1.6µM*,?,2.1µM*,62,-22%
CCN1CCN(c2cc(N3CCN(C(=O)c4ccco4)CC3)c3c4c(onc24)-c2ccccc2C3=O)CC1,9.2µM*,?,7.3µM*,-52*,?
COCCNc1nc(Nc2ccc(C#N)cc2)c2sccc2n1,16µM*,?,21µM*,73,0%
O=C(NCc1cccnc1)C1CCN(Cc2cc3ccccc3n2Cc2ccccc2)CC1,13µM*,.,?,.,.
CCSc1nc2ccc(OC)cc2cc1C#N,-11%,6%,9%,-1,10%
COc1cc2cc(C(=O)N/N=C/c3ccc(F)cc3)[nH]c2cc1OC,-18%,0%,-27%,-11,1%
CCOCCCNC(=O)c1c(N)n(-c2ccc3c(c2)OCO3)c2nc3ccccc3nc12,-25%,7%,-16%,-9,-1%
COc1cccc(NC(=O)CN2CCc3ccccc3C2)c1,-11%,-6%,-14%,-12,-3%
CN(c1nc2c(c(=O)n(C)c(=O)n2C)n1CC(=O)c1ccccc1)C1CCCCC1,23µM*,-6%,?,-1,-1%[9.24 µM]
Cc1cccn2c(=O)nc(SCC(=O)NCc3ccc(F)cc3)nc12,-25%,14%,-25%,2,8%
COc1cc(OC)cc(C(=O)NCCCCc2ccccc2)c1,13µM*,-20%,?,10,-9%
Oc1[nH]c2ccccc2c1C=Nc1ccccc1,15%,-3%,4%,0,-8%
CCCCOC(=O)c1cc2c(cn1)[nH]c1ccccc12,18µM*,.,21µM*!,.,.
COc1cccc(-c2cnc(C(O)c3ccc(F)cc3)[nH]2)c1 (stereo unspecified),-12%,7%,-12%,21,8%
Cc1cc(N2CCCCCC2)nc2ccc(F)cc12,-10%,9%,-15%,26,-27%
CN1c2cccc3cccc(c23)N(C)C1(C)C,-13%,9%,-15%,0,24%
CC(=O)N[C@@H](CC(=O)N[C@@H](CCC(=O)O)C(=O)O)C(=O)O,-7%,.,-8%,.,.
COc1ccc2c(c1)-c1nc(NC(=O)c3ccco3)sc1CC2,15µM*,10%,?,-6,9%
